# Screen size: about 1,500 compounds; about 920 (61%) were called active. No rule for the calls is given here. The set was probably picked from earlier hits. The list shows a part of the results. Measured potencies and affinities stand elsewhere.
# Experiment: Vero 76 cell cytotoxicity, dose response, cytotoxicity control for VEEV inhibitor project (AID 588719)
# Conditions: Vero 76 cells viability, cytotoxicity counter-screen; series mostly up to 25 µM
row,SMILES,outcome
1,Cc1ccccc1NC(=S)/C(=C(\[O-])c1ccc(C)c([N+](=O)[O-])c1)[n+]1ccccc1,inactive
2,O=C(Nc1ccccc1)c1cccc(Cn2cc(C(F)(F)F)ccc2=O)c1,inactive
3,Cc1cc(C(=O)NC2CCCc3c2cnn3-c2cccc(C)c2C)no1 (stereo not given),inactive
4,CCOC(=O)C1C(=O)C(=O)N(C2CCCCC2)C1C(=O)OCC (stereo not given),inactive
5,C/C(N)=C(/C#N)C(=O)COC(=O)c1cc(C)n(-c2ccc(F)cc2)c1C,inactive
6,CCCn1c(SCC(=O)N(C)C2CCS(=O)(=O)C2)nc2sc3c(c2c1=O)CCC3 (stereo not given),inactive
7,CN(C(=O)CCN1C(=O)/C(=C/c2ccccc2F)SC1=S)C1CCS(=O)(=O)C1 (stereo not given),inactive
8,Cc1cccc(C)c1OCC(=O)N(Cc1cccs1)C1CCS(=O)(=O)C1 (stereo not given),inactive
9,O=C(Cn1c(=O)sc2ccccc21)Nc1nc2c(s1)CCCC2,inactive
10,NC(=O)CC(NC(=O)Cc1ccc(Br)cc1)c1ccc(N2CCC(Cc3ccccc3)CC2)c([N+](=O)[O-])c1 (stereo not given),inactive
11,CCCCCCCCCC(=O)N[C@@H]1c2cc(OC)c(OC)cc2C[C@H]1OCc1ccccc1,inactive
12,COc1ccc(/C=N/NC(=O)c2cc[n+]([O-])cc2)cc1OC,inactive
13,CN(C)CCCN(C(=O)c1cc(-c2cccs2)nc2ccccc12)c1nc2ccc(F)cc2s1,inactive
14,CCCn1nc(NC(=O)c2cccs2)c2cc3cccc(C)c3nc21,inactive
15,COc1ccccc1C(CNC(=O)CNC(=O)c1ccc(Cl)c(Cl)c1)N1CCCC1 (stereo not given),inactive
16,C/C(=N/OCO/N=C(/C)c1ccc(F)cc1)c1ccc(F)cc1,inactive
17,C/C(=N\NC(=O)c1ccc(N/N=C(\C)c2ccc(O)cc2)cc1)c1ccc(O)cc1,inactive
18,Cc1ccc(S(=O)(=O)C2(C(=O)NCc3ccccc3Cl)CC2)cc1,inactive
19,Cc1ccccc1NC(=NCCCN1CC1)Nc1ccccc1C,inactive
20,Cc1ccccc1CN(C)C(C)C(=O)Nc1ccccc1F (stereo not given),inactive
21,O=C1C2CCCN2C(c2cccs2)N1c1ccc(Cl)cc1 (stereo not given),inactive
22,C[C@@H]1CN([C@H](C)CO)C(=O)CCCn2nncc2CO[C@H]1CN(C)C(=O)C1CC1,inactive
23,CC(C)[N+]1=C2C=CC=CC=C2SC12C([N+](=O)[O-])=CC(=[N+]([O-])[O-])C=C2[N+](=O)[O-] (stereo not given),inactive
24,CCC(=O)N1CCN(c2ccc(Cl)cc2NC(=O)c2cccc([N+](=O)[O-])c2)CC1,inactive
25,O=C(Nc1csc([N+](=O)[O-])c1)Nc1ccccc1Cl,inactive
26,Cc1ccc(CS(=O)Cc2ccc(C(=O)N3CCN(c4cccc(C)c4C)CC3)o2)cc1 (stereo not given),inactive
27,COc1ccc(Cl)cc1C=CC=Nc1ccc(S(N)(=O)=O)cc1,inactive
28,N#Cc1cccc(NC(=O)CSc2n[nH]c(=O)[nH]c2=O)c1,inactive

row,SMILES,outcome
1,Cc1ccc(CN2CCCC(C(=O)c3ccc4c(c3)OCO4)C2)cc1C (stereo not given),inactive
2,O=[N+]([O-])c1cccc(C([O-])=C(C(=S)Nc2cccc3ccccc23)[n+]2ccccc2)c1,inactive
3,COc1ccc(N2CCCC2)c(NC(=O)c2ccc([N+](=O)[O-])o2)c1,inactive
4,O=[N+]([O-])c1cccc(/C([O-])=C(/C(=S)Nc2cccc3ccccc23)[n+]2ccccc2)c1,inactive
5,Cc1nc(N)[nH]c(=O)c1CCCNc1ccc([N+](=O)[O-])cc1,inactive
6,C=CCNCCCCOc1ccc(OCc2ccccc2)cc1,inactive
7,CCn1c(=O)c([N+](=O)[O-])c(NCc2ccc3c(c2)OCO3)c2ccccc21,inactive
8,Cc1ccc(Nc2nc(=O)c3cccnc3s2)c(Br)c1,inactive
9,CCN1C/C(=C\c2cc(OC)c(OC)c(OC)c2)C2=NN(c3ccccc3)C(c3cc(OC)c(OC)c(OC)c3)C2C1 (stereo not given),inactive
10,CC(C)CN1C(=O)/C(=C(/C#N)C(=O)NC2CCCCC2)c2ccccc21,inactive
11,Cc1ccc(SCCC(=O)Nc2nccs2)cc1,inactive
12,COc1ccc(C(=O)NC2CCCc3c2cnn3-c2cccc(C)c2C)o1 (stereo not given),inactive
13,Cn1c(CCN2CCCCC2)nc2cc(NC(=O)COc3ccc([N+](=O)[O-])cc3)ccc21,inactive
14,COc1ccc(Cl)cc1S(=O)(=O)N1CCN(C(=O)c2n[nH]c(=O)c3ccccc23)CC1,inactive
15,O=c1oc(C2(O)CCCCC2)cc2ccc(-c3ccc4[nH]ccc4c3)cc12,inactive
16,O=C(C=Cc1cccc(Cl)c1)c1ccccc1,inactive
17,Cc1cc(NC(=O)C(C)SCC(=O)N(Cc2ccccc2)c2ccccc2)no1 (stereo not given),inactive
18,Cc1cc(NC(=O)COC(=O)c2cc(S(=O)(=O)N(C)c3ccccc3)ccc2Cl)no1,inactive
19,O=C(O)c1cc(-c2ccc3ccccc3c2)nc2ccc(F)cc12,inactive
20,Cc1nc(N)ncc1Sc1ccccc1,inactive
21,O=C(CSc1nc2ccc(Cl)cc2[nH]1)c1cccs1,inactive
22,O=C(/C=C/c1ccnc2ccccc12)c1cccs1,inactive
23,CN1CCN(c2ccc(CNS(=O)(=O)c3ccccc3)cc2)CC1,inactive
24,COc1cccc(N2CCN(c3ccc(S(=O)(=O)N4CCN(C)CC4)cc3[N+](=O)[O-])CC2)c1,inactive
25,COc1ccc(N2CCN(CCCn3c(=S)[nH]c4ncccc4c3=O)CC2)cc1,inactive
26,C#CCSc1nc(=O)c2cccnc2n1-c1ccc(C)cc1,inactive
27,CCN(CC)CC(=O)Nc1ccc(/C(C)=N/NC2=NCCN2)cc1,inactive
